According to PubChem BioAssay (NCATS):
Records with an inconclusive call do not appear. Entries that show only a call come without a potency. Activity calls are given as the source filed them. Calls follow the shape of the dose curve; as a rule, active = well fitted inhibition curve with a large enough effect; inconclusive = small, poorly fitted or top-dose-only effect; inactive = no such curve, though single readings can be large or run the other way.

assay: BET inhibitor-based combinations targeting novel dependencies in MECOM-rearranged (r) AML: HNT-34 cell line (AID 2202234); conditions: HNT-34 AML viability, CellTiter-Glo luminescence, 48 h; series mostly up to 46 µM; also: nearly all actives have a fitted effect of over 35% in size
Description: Ecotropic viral insertion site 1 (EVI1) is located on chromosome 3q26.2 as part of the MECOM (MDS and EVI1 complex) locus. Under normal hematopoiesis, EVI1 is a regulator of hematopoietic stem cell maintenance and self-renewal and EVI1 levels decrease as the cells differentiate. In approximately 5-10% of de novo acute myeloid leukemia (AML) EVI1 is aberrantly expressed, including Chromosomal inv(3)(q21;q26.2) or t(3;3)(q21;q26.2) alterations (MECOM-r) that account for about 50% of AML with EVI1 overexpression 31. AMLs with high levels of EVI1 have a poor prognosis and an overall survival time averaging between 10-14 months. EVI1 overexpression confers resistance in leukemia cells, highlighting the need to develop new targeted therapies for EVI1 overexpressing AMLs. Here, we performed an unbiased chemical drug screening by evaluating the single agent activity of a collection of 2,480 oncology-focused, approved and investigational drugs (NCATS Mechanism Interrogation Plates, MIPE v5.0) against a panel of seven AML cell lines. These included four MECOM-r cell-lines (AML-191, AML-194, UCSD-AML1 and HNT-34) and three non-MECOM-r AMLs (MV4-11, OCI-AML3 and SET-2). Exploiting the mechanistic redundancy built in the library, we identified target-level sensitivities in MECOM-r AML cells and relative activity as compared to other AML subtypes.
A collection of 2480 mechanistically annotated dugs (MIPE v5.0) was used to screen four 3q26.2 rearranged AML cell lines and three non-3q26.2 rearranged AML cell lines. This library purposely exploits redundancy by including multiple inhibitors of key onco-targets, while simultaneously encompassing mechanistic diversity, targeting more than 800 distinct mechanisms of action. Briefly, cells were seeded in 5 uL of growth media using a Multidrop Combi dispenser into 1536 well white polystyrene tissue culture treated plates (Corning) at a density of 500cells/well. For each cell-line, for each of the 2480 drugs in MIPE v5.0 library, an 11-point dose curve was generated via a 1536 pin-tool. Plates were incubated for 48 hr at standard incubator conditions, covered by a stainless steel gasketed lid to prevent evaporation. Cell viability was determined by luminescence based, Cell Titer Glo assay (Promega). In detail, 3 uL of Cell Titer Glo were added to each well and plates were incubated at room temperature for 15 min with a stainless-steel lid in place. Luminescence readings were taken using a Viewlux (PerkinElmer) with a 2 s exposure time per plate. Compound dose-response curves were normalized to DMSO and empty well controls on each plate. Quantitative drug activity data from dose-response curves was determined utilizing area Under the Curve (AUC) and Z-transformed AUC (Z-AUC, a mean-centering transformation applied to each individual cell-line screened).
Potency is read from the fitted curve at half-maximal effect.

SMILES | Potency
C[C@@H]1O[C@@H](O[C@H]2C[C@@H](O)[C@]3(CO)[C@H]4[C@H](O)C[C@]5(C)[C@@H](C6=CC(=O)OC6)CC[C@]5(O)[C@@H]4CC[C@]3(O)C2)[C@H](O)[C@H](O)[C@H]1O | 93.4 nM (active)
COc1cc(C)[nH]c(=O)c1CNC(=O)c1c(C)n([C@H](C)C2CCN(CC(F)(F)F)CC2)c2ccccc12 | inactive
COC12C(COC(N)=O)C3=C(C(=O)C(C)=C(N)C3=O)N1CC1C2N1C (stereo not given) | inactive
O=c1cccc2n1CC1CNC[C@H]2C1 | inactive
C[C@]12CC[C@H](O)CC1=CC[C@@H]1[C@@H]2CC[C@]2(C)C(=O)CC[C@@H]12 | inactive
CCOC(=O)c1c(C(C#N)=CN)c2ccc(Cl)c(Cl)c2n1C | inactive
Cc1sc2c(c1C)C(c1ccc(Cl)cc1)=NC(CC(N)=O)c1nnc(C)n1-2 (stereo not given) | 148 nM (active)
O=C(O)c1nn(Cc2ccc(Cl)cc2Cl)c2ccccc12 | inactive
CC(C)(C)c1cc(C=C(C#N)C#N)cc(Br)c1O | 16600 nM (active)
CC(N[C@H]1C[C@@H]1c1ccccc1)c1ccc2c(c1)OCCO2 (stereo not given in full) | inactive
CN1C(=O)CCS(=O)(=O)C1c1ccc(Cl)cc1 (stereo not given) | inactive
O=C(NCCCNc1nc(Nc2ccc(N3CCOCC3)cc2)ncc1C1CC1)C1CCC1 | 13200 nM (active)
N=c1c2c(-c3ccccc3)c(-c3ccccc3)n(Cc3ccccc3)c2ncn1C1CCC(O)CC1 (stereo not given) | 2630 nM (active)
CC(C)[C@H]1C(=O)N[C@H](CO)Cc2c[nH]c3cccc(c23)N1C | 51.2 nM (active)
C[C@H]1[C@H](O)[C@@H](C)/C=C/C=C/CC/C=C/C=C/C=C/C=C/[C@H](O[C@@H]2O[C@H](C)[C@@H](O)[C@H](N)[C@@H]2O)C[C@@H]2O[C@](O)(C[C@@H](O)[C@H](O)CC[C@@H](O)C[C@@H](O)C[C@@H](O)CC(=O)O[C@H]1C)C[C@H](O)[C@H]2C(=O)O | inactive
O=C1C=CC[C@@H]2[C@H]3CCCN4CCC[C@@H](CN12)[C@@H]34 | inactive
Cc1[nH]nc2ccc(-c3cncc(OC[C@@H](N)Cc4c[nH]c5ccccc45)c3)cc12 | 742 nM (active)
C[C@]12CCC(=O)C(O)=C1CC[C@@H]1[C@@H]2CC[C@]2(C)C(=O)CC[C@@H]12 | inactive
CCc1c(C(=O)C(N)=O)c2c(OCC(=O)O)cccc2n1Cc1ccccc1 | inactive
O=P1(NCCCl)OCCCN1CCCl (stereo not given) | inactive

SMILES | Potency
COC(=O)[C@@]12OC[C@]34[C@H]([C@@H](O)[C@@H]1O)[C@@]1(C)CC(=O)C(O)=C(C)[C@@H]1C[C@H]3OC(=O)[C@H](OC(=O)/C=C(\C)C(C)C)[C@@H]24 | 4.2 nM (active)
COc1cc(C)[nH]c(=O)c1CNC(=O)c1c(C)n([C@H](C)C2CCOCC2)c2ccccc12 | inactive
CN(C)CCN(C)CCc1ccc(Cl)c(Cl)c1 | inactive
O=C1CC[C@@]2(O)[C@H]3Cc4ccc(O)c5c4[C@@]2(CCN3CC2CC2)[C@H]1O5 | inactive
Cn1c(/C=C/CO)c(CO)c2c1C(=O)C=C(N1CC1)C2=O | inactive
C#CCN(C)[C@H](C)Cc1ccccc1 | inactive
C[C@@H](C1CC[C@@]2(O)C3=CC(=O)[C@@H]4C[C@@H](O)[C@@H](O)C[C@]4(C)[C@H]3CC[C@]12C)[C@H](O)CCC(C)(C)O (stereo not given in full) | inactive
CC(C)[C@]12O[C@H]1[C@@H]1O[C@]13[C@]1(O[C@H]1C[C@H]1C4=C(CC[C@@]13C)C(=O)OC4)[C@@H]2O | 74.2 nM (active)
CCN(CC)C(=O)c1ccc(C2=CC3(CCNCC3)Oc3cccc(O)c32)cc1 | inactive
CCCC[N+]1(C)[C@H]2CC(OC(=O)[C@H](CO)c3ccccc3)C[C@H]1[C@H]1O[C@H]12 (stereo not given in full) | inactive
COC[C@@H](NC(C)=O)C(=O)NCc1ccccc1 | inactive
O=C(O)CNC(=O)c1c(O)c2ccccc2n(Cc2ccccc2)c1=O | inactive
O=c1[nH]c2ccc(Cl)cc2c(N[C@@H]2CN3CCC2CC3)c1-c1nc2ccccc2[nH]1 | 590 nM (active)
O=C(O)CNC(=O)C1C(=O)N(C2CCCCC2)C(=O)N(C2CCCCC2)C1=O | inactive
COc1cc(C(=O)N2CC[C@@H](O)[C@@H](N)C2)cc2nc(-c3cc4ccccc4n3CC3CC3)n(C)c12 | inactive
CCCCCCC(C)(C)c1cc(O)c2c(c1)OC(C)(C)C1CC=C(CO)C[C@H]21 (stereo not given in full) | 14800 nM (active)
NC(=O)[C@@H](CC1CC1)[C@@H](CCC(F)(F)F)C(=O)N[C@H]1N=C(c2ccccc2)c2cccc(F)c2NC1=O | inactive
Cn1c(CCCC(=O)O)nc2cc(N(CCCl)CCCl)ccc21 | 14800 nM (active)
CCN1C[C@]2(OC(=O)c3ccccc3NC(C)=O)CC[C@H](OC)[C@@]34[C@H]5CC6[C@@H](OC)C[C@](O)(C(C[C@@H]23)[C@@H]14)[C@@]5(O)[C@@H]6OC | inactive
COCC1(CO)C(=O)C2CCN1CC2 (stereo not given) | 5900 nM (active)
